# In the library only some 3.2% were active in any assay of this set; here they are far more common.
# DAGLB inhibitor – blocks human DAGLB lipase activity | hit rate 0.059% among 340,000 | inhibition, % at 5.17 µM | AID 504411 | HEK293T DAGLB membrane lysate, EnzChek fluorogenic substrate; in the data active means inhibition above about 34%;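 further: 0% = enzyme with vehicle and 100% = wells lacking enzyme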
# Target sequence (Q8NCG7 whole entry, looked up): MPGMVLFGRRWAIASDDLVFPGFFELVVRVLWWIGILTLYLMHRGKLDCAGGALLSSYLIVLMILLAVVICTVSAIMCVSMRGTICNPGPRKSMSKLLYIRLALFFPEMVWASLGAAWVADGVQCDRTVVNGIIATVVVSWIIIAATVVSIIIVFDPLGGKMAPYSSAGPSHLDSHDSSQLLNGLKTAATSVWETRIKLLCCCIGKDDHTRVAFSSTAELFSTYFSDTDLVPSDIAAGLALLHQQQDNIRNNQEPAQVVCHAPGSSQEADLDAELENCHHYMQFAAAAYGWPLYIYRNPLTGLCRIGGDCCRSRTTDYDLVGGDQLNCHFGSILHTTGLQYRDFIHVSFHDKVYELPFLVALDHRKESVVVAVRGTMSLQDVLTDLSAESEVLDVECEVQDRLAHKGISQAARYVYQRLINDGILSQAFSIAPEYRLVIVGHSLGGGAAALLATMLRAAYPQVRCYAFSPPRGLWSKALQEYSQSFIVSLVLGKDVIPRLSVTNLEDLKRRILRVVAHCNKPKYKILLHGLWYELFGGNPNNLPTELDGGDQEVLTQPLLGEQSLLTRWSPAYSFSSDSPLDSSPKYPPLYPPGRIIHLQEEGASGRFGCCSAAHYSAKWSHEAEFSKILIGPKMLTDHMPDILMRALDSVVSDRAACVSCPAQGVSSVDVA
# MsrA inh – inhibitors of bovine MsrA | hit rate 0.75% among 360,000 | inhibition, % at 15.5 µM | AID 651718 | purified bovine MsrA, absorbance read-out; in the data active means inhibition above about 4.5%;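 further: 0% = vehicle wells with enzyme and 100% = reference inhibitor wells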
# rCAG RNA binder – r(CAG) repeat RNA binding | TO-PRO-1 dye displacement fluorescence | inhibition, % at 3 µM | hit rate 1.3% among 370,000;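 active means inhibition above the plate cutoff, the mean of all test compounds on that plate plus 3 SD, cut at about 35% in these data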;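 further: 0% = DMSO alone and 100% = 100 µM mitoxantrone as full dye displacement; higher means more dye released from RNA so lower well fluorescence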
# Pemphigus Ab inh – inhibitors of pemphigus antibody binding to human desmoglein-3. DSG3-coupled beads, scFv-anti-DSG3-GFP binding, flow cytometry; hits give low values. hit rate 0.48% among 310,000. AID 588358. binding (percent of control), % at 10 µM. P32926;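 active means binding more than 3 SD below its plate's average and above zero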;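 further: hits lower antibody fragment binding to DSG3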
# MsrA act – bovine methionine sulfoxide reductase A activation; purified bovine MsrA, absorbance read-out; activation, % at 10.6 µM; hit rate 0.3% among 360,000; in the data active means activation above about 7.5%;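 further: 0% = vehicle and 100% = reference activator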
# NadD block – blocks S. aureus nicotinate mononucleotide adenylyltransferase | hit rate 0.78% among 360,000 | AID 602399 | inhibition, % at 20 µM | purified NadD enzyme, colorimetric absorbance read-out; in the data active means inhibition above about 26%
# NadD conf – confirmation of Staphylococcus aureus NadD inhibitors; AID 624309; shares compounds with NadD block; inhibition, % at 20 µM; purified S. aureus NadD, colorimetric enzyme assay; hit rate 13% among 2,000; in the data active means inhibition mostly above about 42%, no sharp cut-off; inactive means mostly below about 42%
# rCAG bind conf – r(CAG) RNA repeat binding, confirmation; shares compounds with rCAG RNA binder; TO-PRO-1 dye displacement fluorescence; inhibition, % at 3 µM; hit rate 70% among 4,300; AID 652065;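 active means inhibition above a per-plate cutoff, the mean inhibition of sample wells plus 3 SD, cut at about 35% in these data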;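 further: loss of TO-PRO-1 fluorescence as compound displaces dye from 1x1 AA loop RNA; 0% = DMSO only wells and 100% = 100 µM mitoxantrone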
# dCAG dye counter – DNA CAG dye complex inhibition counter-screen. inhibition, % at 3 µM. hit rate 94% among 4,300. AID 652068. d(CAG) DNA oligo TO-PRO-1 dye displacement, fluorescence. shares compounds with rCAG RNA binder;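 active means inhibition above its plate's cutoff, the mean test-well inhibition plus 3 SD, cut at about 4.8% in these data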;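 further: 0% = DNA dye mix with DMSO and 100% = 100 µM mitoxantrone; hits displace the dye from DNA and so lower well fluorescence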
# DNA CAG DR – DNA CAG dye complex inhibition, dose response counter-screen | shares compounds with rCAG RNA binder | DNA CAG/GTC duplex TO-PRO-1 dye displacement fluorescence | IC50, µM | hit rate 20% among 250 | AID 686960; in the data active means IC50 below about 10 µM
# * marks the source's active call; other numbers are inactive results; i = inactive; / = not tested or not shown.
SMILES,DAGLB inhibitor,MsrA inh,rCAG RNA binder,Pemphigus Ab inh,MsrA act,NadD block,NadD conf,rCAG bind conf,dCAG dye counter,others
Cc1ccc(OCC(=O)Nc2nnc(S(=O)(=O)N3CCC(C)CC3)s2)cc1,6.1,0.9,41.6*,74.4*,-2.5,26.5*,9.8,53.1*,22.6*,
C[C@@H]1/C=C/CC(=O)N[C@H](c2ccc3ccccc3c2)[C@H](C)/C=C/CC(=O)N[C@@H]1c1ccc2ccccc2c1,/,/,12.1,/,/,/,/,/,/,
Cc1ccc(-c2cc(C(F)F)nc(NCc3cccs3)n2)cc1,-11.1,0.9,0.4,113.4,-4.6,12.4,/,/,/,
CN(c1cccnc1)c1ccc(NC(=O)Cc2cn(Cc3ccccc3)c3ccccc23)cc1Br,/,0.4,9.0,/,/,/,/,/,/,
O=C(N/N=C\C=C\c1ccco1)c1cc(-c2ccc3ccccc3c2)n[nH]1,9.7,2.2,44.3*,95.4,-5.8,54.2*,69.4*,33.9,20.3*,
CCn1c2ccccc2c2c3ncc4cccn4c3ccc21,0.7,-0.4,39.3*,119.2,-1.6,39.4*,4.8,55.5*,25.1*,
COc1ccc(C(C[N+](=O)[O-])c2c(C)cc3ccccn23)cc1 (stereo not drawn),0.1,0.5,6.5,95.7,-6.7,4.1,/,/,/,
CCc1cccc2c(/C=N/NC(=O)c3cccc(S(=O)(=O)Nc4ccccc4Cl)c3)c[nH]c12,6.1,2.8,56.6*,/,-1.9,32.0*,52.5*,72.1*,31.1*,DNA CAG DR=i
CC(C)n1c(CNC(=O)c2ccccc2F)nnc1SCC(=O)NC1CCCCC1,9.1,1.8,46.3*,99.2,-4.2,32.4*,16.2,30.4,18.2*,
Cc1onc(-c2ccccc2)c1C(=O)NC(=S)Nc1sc2c(c1C#N)CCC(C)C2 (stereo not drawn),1.8,-0.5,41.6*,98.4,-2.7,36.2*,-1.0,34.5,14.8*,
O=C(OC12CCCN(C1)/C(=C/c1ccncc1)C2)C1CCCCC1 (stereo not drawn),/,/,1.1,/,/,/,/,/,/,
CC1(C)CCC[C@]2(C)[C@H]3Cc4cc(O)ccc4O[C@]3(C)CC[C@@H]12,-7.4,1.1,6.6,102.1,-5.4,-4.8,/,/,/,
CC(C)CNC(=O)C1CSCCS(=O)(=O)N1Cc1ccc(F)cc1 (stereo not drawn),/,/,-2.2,/,/,/,/,/,/,
Clc1ccc(C(c2cccs2)N2CCNCC2)cc1 (stereo not drawn),-1.0,-0.2,6.4,98.5,-1.1,-6.2,/,/,/,
Cc1ccc(S(=O)(=O)Nc2ccccc2C(=O)Nc2nc(-c3ccc(F)cc3)cs2)cc1,13.3,-0.2,89.1*,112.5,-4.1,32.0*,47.5*,92.7*,80.9*,
COC(=O)CCCC1=CC2=CC(=O)C(C)(OC(=O)c3cccs3)C(=O)C2=CN1c1ccccc1 (stereo not drawn),4.7,0.0,10.4,101.2,-4.4,4.5,/,/,/,
CCn1c2ccccc2c2cc(NC(=O)CSc3nccc(=O)[nH]3)ccc21,2.2,1.8,44.5*,/,-1.6,40.5*,50.2*,40.3*,15.9*,
COC(=O)c1ccccc1NC(=O)CSc1nc(N)cc(N)n1,0.0,-0.7,2.2,90.3,-6.3,2.8,/,/,/,
CC1(C)Oc2ccc3ccc(=O)oc3c2/C(=C/NNC(N)=S)C1=O,1.7,2.4,7.1,90.6,-0.2,1.5,/,/,/,
N=C(N)Sc1nc(N2CCCCC2)nc(N2CCCCC2)n1,5.4,-0.6,4.5,98.6,-4.8,1.7,/,/,/,
COC(=O)[C@@]12C[C@@H](CC(=O)NCc3ccc(OC)c(OC)c3)C(=O)N(Cc3ccco3)C1=CCC(C)(C)C2,/,1.3,-1.5,/,/,/,/,/,/,
COc1ccc(S(=O)(=O)NCc2cccnc2)cc1NC(=O)c1ccccc1C,13.0,1.2,66.1*,97.4,-1.6,83.1*,37.6,59.4*,34.0*,
COc1cccc(OCc2cc(/C=N/Nc3ccc(C(=O)O)cc3)ccc2OC)c1,2.7,2.4,63.9*,61.2*,-11.9,46.4*,53.4*,73.7*,36.9*,
Cc1cc(C)nc(NS(=O)(=O)c2ccc(NC(=O)CN3C(=O)S/C(=C\c4ccccc4)C3=O)cc2)n1,3.4,1.6,60.0*,125.7,-7.7,41.2*,44.5,68.6*,30.2*,
N#Cc1c(NC(=O)CSc2ncnc3sccc23)oc(-c2ccco2)c1-c1ccco1,5.0,1.3,43.6*,100.1,-1.5,58.5*,58.2*,54.7*,24.2*,DNA CAG DR=i
SMILES,DAGLB inhibitor,MsrA inh,rCAG RNA binder,Pemphigus Ab inh,MsrA act,NadD block,NadD conf,rCAG bind conf,dCAG dye counter,others
O=C(Nc1nc(-c2ccco2)c(-c2ccco2)s1)c1c(F)cccc1Cl,10.0,0.3,78.1*,/,-8.4,43.2*,34.8,28.2,14.0*,
COC(=O)c1ccc2nc(-c3ccc(C#N)cc3)c(Cc3cccc(Cl)c3)n2c1,/,0.3,12.4,/,-4.6,18.4,/,/,/,
Oc1csc(Cc2nc(-c3ccc4ccccc4c3)cs2)n1,1.8,2.1,35.6*,93.2,-8.2,56.0*,38.1,32.0,17.9*,
Cc1c(C(=O)NNC(=O)c2ccccc2O)oc2ccc(Br)cc12,24.2,0.9,39.8*,103.6,2.6,30.4*,55.7*,39.0*,21.0*,
C[N+](C)(C)CCNC(=O)c1ccccc1,/,-0.2,-0.2,/,-2.2,18.0,/,/,/,
Cc1ccc(-c2cc(C(=O)Nc3ccc(S(=O)(=O)Nc4nccs4)cc3)c3ccccc3n2)c(C)c1,12.3,1.7,68.3*,112.7,-2.0,62.9*,52.5*,70.6*,30.4*,DNA CAG DR=i
C=CCSC1=N/C(=C\c2cc(OCC)c(OC(C)=O)c([N+](=O)[O-])c2)C(=O)S1,31.4,1.9,40.6*,126.1,-4.5,32.5*,8.6,61.0*,19.8*,
COC(=O)C1=CN(c2ccc(N3CCOCC3)cc2)C(N)=C(C#N)C1c1ccc(-c2ccccc2)cc1 (stereo not drawn),/,-0.6,8.3,/,/,/,/,/,/,
CCN(CC)c1ccc(/C=N/NC(=O)c2ccc3c(c2)OCCO3)cc1,0.6,3.1,-2.2,101.1,-0.8,-0.6,/,/,/,
COc1cc(/C=C(\CCC(=O)O)c2nc3ccccc3s2)ccc1OCC(=O)Nc1c(Cl)cccc1Cl,-0.4,-0.9,31.8,86.0,-1.9,20.0,/,/,/,
Cc1ccc(-c2cc(C(=O)Nc3ccc(S(=O)(=O)Nc4ncccn4)cc3)c3ccccc3n2)cc1,6.6,1.6,57.8*,106.1,-1.9,33.5*,38.4,64.4*,20.5*,
COc1ccc(-c2cc(C(F)(F)F)c3c(n2)sc2c(O)cc(=O)[nH]c23)c(OC)c1,-21.6,1.7,42.2*,86.9,-2.7,29.6*,44.7,41.7*,14.4*,
